PP1 inh – blocks human PP1-alpha phosphatase, a PP5 counter-screen; inhibition, % at 6.7 µM; purified PP1alpha, OMFP fluorescence; 320,000 tested, 0.9% active;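 active = inhibition above the mean inhibition of all tested compounds plus 3 SD, computed separately for each screening campaign, cut at about 15% in these data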
Exocytosis inh – blocks lytic granule exocytosis; TALL-104 LAMP-1 surface exposure, flow cytometry; cells stimulated with thapsigargin and PMA; inhibition, % at 10 µM; 360,000 tested, 0.66% active;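 active = inhibition above about 55%, limit read from the data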
GRK2 inh – human GRK2 inhibition via aptamer displacement | P25098 | bead flow cytometry, FAM-aptamer displacement from GRK2 | inhibition of aptamer binding, % at 10 µM | 330,000 tested, 0.59% active | AID 488847;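 active = inhibition of aptamer binding above 40%, roughly 3 SD of noise, on plates passing a quality check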;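 also: median bead fluorescence of bound FAM aptamer so fluorescent compounds give negative values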
B2AR ag – agonists of human beta-2 adrenergic receptor inducing internalization; P07550; Am2.2-beta2AR cells, FAP receptor internalization, flow cytometry; response, % (concentration not given with the values); 340,000 tested, 0.43% active;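 active = response above a set limit, near 3 SD of response in nonfluorescent compounds, cut at about 42% in these data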
Target sequence (P07550 whole entry, looked up): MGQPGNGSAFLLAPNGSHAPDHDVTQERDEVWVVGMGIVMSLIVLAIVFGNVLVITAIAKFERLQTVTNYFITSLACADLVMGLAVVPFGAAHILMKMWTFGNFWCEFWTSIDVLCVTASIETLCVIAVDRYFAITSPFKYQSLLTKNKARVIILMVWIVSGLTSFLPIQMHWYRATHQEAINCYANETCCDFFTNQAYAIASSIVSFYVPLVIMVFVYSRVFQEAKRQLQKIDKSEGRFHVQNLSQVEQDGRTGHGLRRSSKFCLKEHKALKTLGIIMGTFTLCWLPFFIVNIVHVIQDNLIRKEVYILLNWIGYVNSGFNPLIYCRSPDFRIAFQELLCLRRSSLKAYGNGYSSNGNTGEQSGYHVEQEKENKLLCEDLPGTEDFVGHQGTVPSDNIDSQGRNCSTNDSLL
NadD inh – NadD (S. aureus) enzyme inhibition; purified NadD enzyme, colorimetric absorbance read-out; inhibition, % at 20 µM; 360,000 tested, 0.78% active; in the data active = inhibition above about 26%
B2AR ag CP1 – activates human beta-2 adrenergic receptor; AID 540358; Am2.2-beta2AR cells, FAP surface receptor, flow cytometry; hits give low values; 1,100 tested, 25% active; shares compounds with B2AR ag; percent response (surface receptor), % at 10 µM;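 active = surface receptor percent response at or below 58%, roughly 3 SD from nonfluorescent compounds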
FAP fluor counter – flagged in Am2.2 fluorescence counterscreen for beta-2AR agonists; calls only at 10 µM; shares compounds with B2AR ag; AID 588765; 1,100 tested, under 10 active; Am2.2 cells, FAP fluorogen flow cytometry; hits give low values;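 active = percent response below a set limit in fluorescence channel 1 and below 50% in channel 8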
Of the large screens only hits and unclear results are named; the others gave an inactive call (follow-up assays come after a bar, where shown). Shown are actives, neighbours in structure and some others; about 2.9% of the full set was active somewhere.

COc1ccc(S(=O)(=O)Nc2noc3ccccc23)cc1	none
CC1=NN(C(N)=S)C(=O)C1N=Nc1ccccc1 (centres undefined)	none | B2AR ag CP1 inactive | FAP fluor counter inactive
O=C(NC(Cc1ccccc1)C(=O)O)C1CCN(S(=O)(=O)c2ccccc2C(F)(F)F)CC1 (centres undefined)	none
CCNC(=S)Nc1ccc(Cl)c(C(F)(F)F)c1	none
O=C(Nc1ccc(NC(=O)c2ccccc2F)cc1)c1cccs1	none | B2AR ag CP1 inactive | FAP fluor counter inactive
COC(=O)c1ccc(CNC(=O)c2cc(COc3cncc(Cl)c3)on2)cc1	none | B2AR ag CP1 inactive | FAP fluor counter inactive
COC(=O)c1cc(S(=O)(=O)NCc2ccc3c(c2)OCO3)cn1C	none
CCN1CCN(c2ccc(S(=O)(=O)N3CCCCC3)cc2NC(=O)c2cc3ccccc3o2)CC1	B2AR ag 47.9 | B2AR ag CP1 inactive | FAP fluor counter inactive
CCCCc1cc(=O)oc2c(CN3CCN(C)CC3)c(O)ccc12	none
CC1(C(=O)NCc2ccccc2Br)CCN1Cc1ccc2ccccc2c1 (centres undefined)	none (no result: PP1 inh, GRK2 inh, B2AR ag)
N=c1n(Cc2ccc(Cl)cc2)c2ccccc2n1CC(O)COc1ccccc1 (centres undefined)	B2AR ag 43 | B2AR ag CP1 19 | FAP fluor counter inactive
Cn1c(CNc2nc(-c3ccccc3)cs2)nnc1SCC(=O)N1CCc2ccccc21	B2AR ag 46 | B2AR ag CP1 inactive | FAP fluor counter inactive
CCOc1cccc(C(=O)Nc2nc(-c3ccc(S(=O)(=O)N4CCOCC4)cc3)cs2)c1	none
CCOC(=O)c1cc(NC(=O)N(C)C2CCCCC2)c(C)nc1C	B2AR ag 47.8 | B2AR ag CP1 inactive | FAP fluor counter inactive
Cc1ccc(-c2nc(NC(=O)c3nn(C)cc3[N+](=O)[O-])sc2C)cc1	B2AR ag 104 | B2AR ag CP1 9.7 | FAP fluor counter inactive
Cc1ccc(OCCn2c(=S)[nH]c3ccccc32)c(C(C)C)c1	B2AR ag 69 | B2AR ag CP1 inactive | FAP fluor counter inactive
Cc1ccc(C(=O)NC(Cc2cccc(C(F)(F)F)c2)C(=O)O)cc1 (centres undefined)	none (no result: PP1 inh)
Cc1ccc(Nc2nc(-c3c(C)nc4ccccn34)cs2)cc1	B2AR ag 43 | B2AR ag CP1 inactive | FAP fluor counter inactive
Cc1ccc(C(=O)NCCN2C3=NC[C@@H](Cc4ccccc4)N3C[C@H]2Cc2ccc(O)cc2)cc1Br	none (no result: GRK2 inh)
CN(C)CCNc1ncnc2oc(-c3ccccc3)c(-c3ccccc3)c12	none (no result: PP1 inh)
Cc1ccc(-c2nc(NC(=O)c3nn(C)cc3[N+](=O)[O-])sc2C)cc1C	B2AR ag 80 | B2AR ag CP1 48 | FAP fluor counter inactive
COC(=O)C[C@H]1C=C[C@H](NC(=O)c2ccccn2)[C@@H](CO)O1	none (no result: PP1 inh, GRK2 inh, B2AR ag, NadD inh)
COc1ccc(-c2cc(=O)c3c(O)cc(OC4OC(COC5OC(C)C(O)C(O)C5O)C(O)C(O)C4O)cc3o2)cc1O (centres undefined)	none
O=C(Nc1ccc2oc(-c3ccncc3)nc2c1)c1ccc2c(c1)OCCO2	B2AR ag 73.3 | B2AR ag CP1 inactive | FAP fluor counter inactive
COc1cc(CNCCc2c[nH]c3ccccc23)ccc1OCc1ccc(F)cc1	B2AR ag 72.3 | B2AR ag CP1 55.6 | FAP fluor counter inactive
COc1ccc(S(=O)(=O)N(Cc2ccco2)Cc2cc3ccccc3[nH]c2=O)cc1	none | B2AR ag CP1 inactive | FAP fluor counter inactive
CNc1ccc([N+](=O)[O-])cc1-c1nc2ccccc2[nH]c1=O	B2AR ag 61.5 | B2AR ag CP1 inactive | FAP fluor counter inactive
O=C(Nc1ccc2c(c1)OCO2)c1cc(C2CCCCN2C(=O)CCCc2ccccc2)on1 (centres undefined)	none (no result: PP1 inh, GRK2 inh, B2AR ag)
Cc1ccc(OCC(O)Cn2c(=N)n(Cc3ccccc3)c3ccccc32)cc1 (centres undefined)	B2AR ag 55 | B2AR ag CP1 17 | FAP fluor counter inactive
Clc1cccc(-c2nnc(SCc3nc4ccccc4[nH]3)n2Cc2ccco2)c1	B2AR ag 54.5 | B2AR ag CP1 56.4 | FAP fluor counter inactive
CN(C)CCCN(C(=O)CCc1ccccc1)c1nc2ccc(Br)cc2s1	B2AR ag 43.6 | B2AR ag CP1 inactive | FAP fluor counter inactive
CCC(C)NC(=O)c1c(N)n(/N=C/c2cccnc2)c2nc3ccccc3nc12 (centres undefined)	B2AR ag 48 | B2AR ag CP1 inactive | FAP fluor counter inactive
Cc1ccnc(NC(=O)c2ccc([N+](=O)[O-])o2)c1	B2AR ag 49 | B2AR ag CP1 inactive | FAP fluor counter inactive
COc1ccc(C(O)P(=O)(OCc2ccccc2)c2ccc(N(C)C)cc2)cc1 (centres undefined)	none
CCCCC(=O)NS(=O)(=O)c1ccc(N=NN2CCOCC2)cc1	none
Cc1cc(C)c2nc3sc(=Cc4ccc(-c5ccccc5C(=O)O)o4)c(=O)n3c2c1	none (no result: PP1 inh, GRK2 inh, B2AR ag)
CCOC(=O)Nc1ccc(Cc2ccncc2)cc1	none
Cc1noc(C)c1COc1ccccc1C(=O)N1CCN(S(=O)(=O)c2ccccc2Br)CC1	B2AR ag 71 (no result: PP1 inh, GRK2 inh) | B2AR ag CP1 inactive | FAP fluor counter inactive
COc1ccccc1-c1cc(C(F)(F)F)nc(S(=O)(=O)CCCC(=O)NC(C)C)n1	B2AR ag 98.4 | B2AR ag CP1 54.3 | FAP fluor counter inactive
O=c1[nH]c2ccccc2cc1CN(Cc1ccco1)S(=O)(=O)c1ccccc1	none | B2AR ag CP1 inactive | FAP fluor counter inactive
CCCC[n+]1ccn(-c2nc3ccccc3nc2[N-]S(=O)(=O)c2cccs2)c1	none
O=C(NCCc1ccccc1)c1cccc(NC(=O)C2CCCC2)c1	none (no result: PP1 inh, GRK2 inh)
CCC(C)NC(=O)CCc1nc2ccccc2n1-c1ccccc1 (centres undefined)	none
O=C(O)c1ccc(-c2nc3ccccc3s2)o1	none
CCn1nc(NS(=O)(=O)c2ccccc2)c2cc3cccc(C)c3nc21	none | FAP fluor counter inactive
Cc1ccc(-n2nc3c(N4CCC(C(=O)NCc5ccc(C)o5)CC4)nnc(C)c3c2C)cc1	none
O=[N+]([O-])c1ccc2c(c1)C(N1CCN(CCO)CC1)Cc1ccc(F)cc1S2 (centres undefined)	none (no result: PP1 inh, GRK2 inh, B2AR ag)
CCN(CC)C(=O)C1=C(C)N(Cc2ccc(F)cc2)C(=O)C(CC(=O)NCC2CCCCC2)C1 (centres undefined)	none (no result: PP1 inh, GRK2 inh, B2AR ag)
CC(C)Oc1ccc(C(CCNCc2ccc(O)cc2)c2ccccc2)cc1 (centres undefined)	none (no result: PP1 inh) | B2AR ag CP1 inactive | FAP fluor counter inactive
Cc1cc(C)c(S(=O)(=O)N(C2=NCCS2)S(=O)(=O)c2c(C)cc(C)cc2C)c(C)c1	none
FC(F)(F)C(F)(F)C(F)(F)c1nnc2ccc(N3CCOCC3)nn12	none
COc1ccccc1C(=O)NC(=O)COC(=O)Cn1[nH]c(=O)c2ccccc2c1=O	none
CCOc1ccc(NC(=S)NS(=O)(=O)c2cc(Br)ccc2OCC)cc1	none
COc1ccc(C(=O)C2CCCN(Cc3cnc(N4CCOCC4)s3)C2)c(OC)c1 (centres undefined)	none
O=C(CN1CCN(Cc2ccccc2)CC1)Nc1ccc(N2CCOCC2)cc1	B2AR ag 50 | B2AR ag CP1 inactive | FAP fluor counter inactive
